# Screens deposited in PubChem by National Center for Advancing Translational Sciences (NCATS).
# RE007 growth inh = less growth of the S. pombe RE007 Vpr strain; AID 651644; 0.21% of 360,000 active; S. pombe RE007 Vpr strain, BacTiter-Glo ATP luminescence, 24 h; Potency, µM (top dose mostly 92.2 µM), inactives show at the highest dose activity change, negative = less growth, actives largely listed as inhibitors; active = well fitted falling curve with a large enough effect; inconclusive = small, poorly fitted or top-dose-only effect; inactive = no such curve, though single readings can be large or run the other way; also: potency is read from the fitted curve at half-maximal effect; % is scaled to controls: 0 for no effect and ±100 for the full control effect; nearly all actives have a fitted effect of over 50% in size
#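 Fission yeast strain RE007, carrying one chromosomally integrated HIV-1 vpr copy, was seeded at OD 0.01 in PMG+AL medium with 23 nL pinned compound. After 24 h at 30 °C and 99% humidity, viability was read by BacTiter-Glo luminescence.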
# LmPK inh = inhibitors of Leishmania mexicana pyruvate kinase. 0.37% of 290,000 active. AID 1721. Q27686. Potency, µM (series often up to 57.5 µM), inactives show top-dose activity change, negative = inhibition, hits mostly inhibitors. purified LmPK, Kinase-Glo ATP luminescence, 1 h; also: potency is read from the fitted curve at half-maximal effect; % is scaled to controls: 0 for no effect and ±100 for the full control effect
# Target sequence (Q27686 whole entry, looked up): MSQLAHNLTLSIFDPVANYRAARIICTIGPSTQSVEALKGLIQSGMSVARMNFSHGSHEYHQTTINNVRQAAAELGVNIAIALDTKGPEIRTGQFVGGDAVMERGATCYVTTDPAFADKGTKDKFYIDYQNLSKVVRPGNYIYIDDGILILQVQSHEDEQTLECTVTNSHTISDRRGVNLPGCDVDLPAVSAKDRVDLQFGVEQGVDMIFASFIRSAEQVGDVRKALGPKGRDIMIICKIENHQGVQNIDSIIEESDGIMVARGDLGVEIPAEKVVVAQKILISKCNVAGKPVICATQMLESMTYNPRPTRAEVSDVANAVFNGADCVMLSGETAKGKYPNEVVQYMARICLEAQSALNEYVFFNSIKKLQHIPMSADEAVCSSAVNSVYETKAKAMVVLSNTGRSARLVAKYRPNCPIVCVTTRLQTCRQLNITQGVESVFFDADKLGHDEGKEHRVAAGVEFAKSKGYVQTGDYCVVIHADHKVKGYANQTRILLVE
#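 qHTS format; LmPK 0.1 nM; substrates PEP 0.5 mM and ADP 0.1 mM. One-hour room-temperature incubation, then coupled luciferase luminescence; 0.5 nM enzyme wells mark activation.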
# NS1 inh = influenza NS1 inhibition; Potency, µM (top dose mostly 46.1 µM), for inactives: at the top dose activity, positive = more growth; 0.4% of 270,000 active; calls by dose curve; also: potency is read from the fitted curve at half-maximal effect; actives are rising curves; nearly all actives have a fitted effect of over 50% in size
#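 Growth recovery, yeast-based: influenza A NS1 expressed in S. cerevisiae causes slow growth, and suppressors are detected by OD600. The parent strain without NS1 is used as positive control.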
# AMA1-RON2 inh = inhibitors of Plasmodium falciparum AMA1-RON2 interaction. AlphaScreen AMA1-biotinylated RON2 peptide binding. Potency, µM (highest dose often 58.2 µM), for inactives: at the top dose activity change, negative = inhibition, actives largely listed as inhibitors. 0.2% of 360,000 active. AID 720542;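 also: potency is read from the fitted curve at half-maximal effect; 0% = vehicle wells and -100% = peptide control; nearly all actives have a fitted effect of over 45% in size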
#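 AMA1 (3D7) with his tag at 25 nM final met compounds first, then biotinylated RON2 peptide at 25 nM; detection used donor plus acceptor beads, 10 µg/mL apiece, read by AlphaScreen after 30 min at room temperature.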
# Tb PYK inh = blocks Trypanosoma brucei pyruvate kinase; TbPYK enzyme, Kinase-Glo Plus ATP luminescence, 45 min; Potency, µM (doses to about 76.8 µM), for inactives: at the top dose activity, negative = inhibition, most hits filed as inhibitors; 0.12% of 410,000 active; AID 624173; also: potency is read from the fitted curve at half-maximal effect; % is scaled to controls: 0 for no effect and ±100 for the full control effect; nearly all actives have a fitted effect of over 50% in size
#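 Glycolytic pyruvate kinase of T. brucei was incubated with substrate, test compound and 130 uM ADP for 45 minutes at room temperature. Luminescent Kinase-Glo Plus signal was measured after 10 minutes.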
# Flu NS1 inh = validation of influenza NS1 protein function inhibitors; 1,400 tested, under 10 active; activity change, negative = inhibition, % at 32.9 µM; shares compounds with NS1 inh; influenza NS1 function cell assay, 15-point titration; AID 492980; calls by dose curve; also: 0% is about no effect
# * marks the source's active call; other numbers are inactive results; u = inconclusive; x = no result shown; [ ] = dose if it differs, or a comment. Hits are enriched below; roughly 0.92% of the tested compounds scored in any of these assays. Unless noted, calls follow the shape of the dose curve; as a rule, active = well fitted curve in the direction sought with a large enough effect; inconclusive = small, poorly fitted or top-dose-only effect, or another doubt; inactive = no such curve, though single readings can be large; an effect the other way counts as inactive or inconclusive.
SMILES,RE007 growth inh,LmPK inh,NS1 inh,AMA1-RON2 inh,Tb PYK inh,Flu NS1 inh
CCCc1cc(=O)n(-c2nc3ccccc3s2)[nH]1,6%,0%,2%,119%,6%,x
CCc1cc2c(=O)n(Cc3ccco3)c(SCC(=O)N3CCCc4ccccc43)nc2s1,1%,-2%,7.1µM*,-18%,-10%,5
COc1cccc(-c2nc(N3CCCC3)c3ccccc3n2)c1O,9%,5%,-4%,11%,-3%,x
Cc1cc(C)c(S(=O)(=O)NCC(c2ccco2)N2CCOCC2)c(C)c1 (stereo unspecified),x,x,x,x,-6%,x
Cn1c(-c2cccc([N+](=O)[O-])c2)cnc1NCc1cccc([N+](=O)[O-])c1,-9%,1%,0%,u,23%,x
O=C1C2C3C=CC(CO)(O3)C2C(=O)N1c1ccc(-c2ccccc2)cc1 (stereo unspecified),x,u,-163%,x,x,x
CC1(C)Cc2ccccc2/C(=C/C(=O)N2CCCCCC2)N1,-9%,9%,7%,-12%,-4%,x
Cc1sc(N=Nc2ccc(N(C)C)cc2)[n+]([O-])c1C,-25%,x,x,u,-16%,x
Cc1[nH]n(-c2ncc(-c3ccccc3)s2)c(=O)c1C(c1ccc(Br)cc1)C(C#N)C#N (stereo unspecified),-11%,1%,4.5µM*,26%,-18%,-21
O=C(c1ccc(F)cc1)N1CCN(c2ccc([N+](=O)[O-])c(N3CCCCC3)c2)CC1,-3%,5%,-17%,u,-18%,x
C[C@@]12Cc3cnc(-c4ccccc4)nc3C[C@@H]1CC[C@@H]1[C@H]3CC[C@@](C)(O)[C@]3(C)CC[C@@H]12,x,x,-5%,x,x,x
COc1ccc(OC)c(NC(=O)COc2ccc(S(=O)(=O)N3CCCC3)cc2)c1,-11%,1%,u,-7%,-8%,-8
Cc1cccc(NC(=O)Cn2c(=O)n(CCc3c[nH]c4ccccc34)c(=O)c3cccnc32)c1,x,1%,4µM*,x,x,-4
Cc1cc(C)cc(N2C(=O)NC(=O)/C(=C\c3cccn3-c3ccc(Cl)cc3)C2=O)c1,-7%,1%,1µM*,-15%,-3%,0
O=c1cc(O)n(-c2ccccc2F)c(=S)[nH]1,12%,-2%,3.2µM*,13%,-32%,21
CCC(C)(C)n1nnnc1C(c1cc2cc(OC)c(OC)cc2[nH]c1=O)N1CCc2ccccc21 (stereo unspecified),9%,4%,14µM*,-8%,5%,u
C(=C1NCCN1)c1cccc2ccccc12,x,x,x,x,5%,x
CO/N=C(\C(=O)N[C@@H]1C(=O)N2C(C(=O)[O-])=C(C[n+]3cccc4c3CCC4)CS[C@H]12)c1csc(N)n1,x,x,x,x,-4%,x
O=C(Nc1ccccc1Oc1ccccc1)c1ccc(Br)o1,-9%,-9%,u,2%,1%,u
CC1CCN(C(c2ccccc2)c2sc3nc(-c4ccco4)nn3c2O)CC1 (stereo unspecified),x,x,x,x,-2%,x
O=C(Cn1c(=O)n(CCc2c[nH]c3ccccc23)c(=O)c2cccnc21)Nc1ccccc1F,14%,-6%,20%,-9%,0%,x
Cc1nnc(C)n1/N=C/c1ccc(O)cc1,16%,0%,-4%,3%,1%,x
COC(=O)C1=C(C(=O)OC)[C@@H]2Nc3ccccc3[C@@]23C[C@@H](C(=O)OC)N(S(=O)(=O)c2ccc(C#N)cc2)C3=N1,x,-6%[11.5 µM],x,x,x,x
CCOC(=O)c1ccc(NC(=O)CN2C(=O)c3cccnc3Sc3ccccc32)cc1,x,x,x,x,-1%,x
Cc1ncc([N+](=O)[O-])n1CCOC(=O)Nc1ccc(Cl)c(Cl)c1,-4%,0%,u,2%,2%,-1
SMILES,RE007 growth inh,LmPK inh,NS1 inh,AMA1-RON2 inh,Tb PYK inh,Flu NS1 inh
CCOc1ccccc1CNCc1cccn1-c1nnc(N2CCN(c3ccccc3)CC2)s1,x,x,x,x,2%,x
CCOC(=O)/C=C1\NC(C)(C)Cc2cc(OC)c(OC)cc21,-26%,3%,2%,-19%,4%,x
COCC(=O)Nc1ccc2nc3n(c(=O)c2c1)CCCCC3,18%,3%,u,-11%,2%,-5
Cc1oc(-c2ccccc2F)nc1CS(=O)CC(=O)NCc1cccs1 (stereo unspecified),-8%,1%,11µM*,9%,-9%,30
O=C(CC1SC(=Nc2cccc3ccccc23)N(Cc2ccccn2)C1=O)Nc1ccccc1Br (stereo unspecified),9%,0%,18%,-1%,-12%,x
O=C(Cn1c(SCCOc2ccccc2Cl)nc2ccccc21)N1CCCCC1,x,x,x,x,-4%,x
O=C(OCn1nnc2ccccc2c1=O)c1ccc2ccccc2n1,18%,1%,16µM*,22%,8%,-17
COC(=O)Nc1ccc(-c2nc(N3CCOCC3)c3cnn(C4CCN(C(=O)OC)CC4)c3n2)cc1,x,x,x,x,-1%,x
CCN(C)c1cc2c(c3c1ccn3C)C1CCC2C1 (stereo unspecified),-20%,x,x,u,-8%,x
CCc1ccc(NC(=O)Nc2cn(C)c(=O)c3ccccc23)cc1,x,x,x,x,4%,x
COc1ccc(NC(=O)CC2SC(=O)NC2=O)cc1 (stereo unspecified),-27%,3%,x,41%,-1%,x
COc1ccccc1C(=O)O/N=C(\N)c1ccccn1,-24%,u,-35%,37%,-14%,x
NNC(=O)CNC(c1ccccc1)c1cc(Br)ccc1NC(=O)c1cccc(Cl)c1 (stereo unspecified),-5%,3%,11µM*,35%,-4%,15
COc1cccc(C(C)NC(=O)Nc2cccc(C(F)(F)F)c2)c1 (stereo unspecified),-11%,4%,u,-11%,-4%,u
COc1cccc(N/C=C/C(=O)c2ccc(Br)cc2)c1,9%,x,x,11%,-4%,x
COc1ccc(OC)c(C2CC(=O)N3CN(c4ccccc4F)CSC3=C2C#N)c1 (stereo unspecified),-11%,-9%,-29%,0%,u,x
COc1cc(OC)c(C2CC(=O)N3CN(C)CSC3=C2C#N)cc1OC (stereo unspecified),-8%,u,-50%,-4%,u,x
NNC(=O)CNC(c1ccccc1)c1cc(Br)ccc1NC(=O)CCN1CCOCC1 (stereo unspecified),12%,6%,10µM*,5%,-7%,u
COc1ccc(CNC(=O)CCCCCn2c(SCC#N)nc3cc4c(cc3c2=O)OCO4)cc1,-1%,5%,11µM*,-15%,-24%,-16
CCOC(=O)c1ccc(-n2c(O)c(/C=N/NC(=O)C3COc4ccccc4O3)c3ccccc3c2=O)cc1 (stereo unspecified),3%,0%,8.9µM*,86%,4%,-3
NC(=S)N/N=C1\CC(c2ccc3c(c2)OCCO3)Oc2ccc(F)cc21 (stereo unspecified),18%,-3%,1%,72%,-8%,x
